Source: PubChem
An excerpt weighted towards active compounds, which were near 16% of everything screened.
TDP1 inh = qHTS Assay for Inhibitors of Tyrosyl-DNA Phosphodiesterase (TDP1); Tyrosyl-DNA phosphodiesterase 1 (Homo sapiens), Q9NUW8; recombinant TDP1, AlphaScreen DNA substrate cleavage; Potency, µM (series often up to 130 µM), without a hit: top-dose activity change, negative = inhibition, most hits filed as inhibitors; actives 0.28% (n = 350,000); note: potency is the fitted concentration of half-maximal effect; % is set by controls: 0 for no effect and ±100 for the full control effect; nearly all actives have a fitted effect of over 40% in size
Target sequence (Q9NUW8 whole entry, looked up): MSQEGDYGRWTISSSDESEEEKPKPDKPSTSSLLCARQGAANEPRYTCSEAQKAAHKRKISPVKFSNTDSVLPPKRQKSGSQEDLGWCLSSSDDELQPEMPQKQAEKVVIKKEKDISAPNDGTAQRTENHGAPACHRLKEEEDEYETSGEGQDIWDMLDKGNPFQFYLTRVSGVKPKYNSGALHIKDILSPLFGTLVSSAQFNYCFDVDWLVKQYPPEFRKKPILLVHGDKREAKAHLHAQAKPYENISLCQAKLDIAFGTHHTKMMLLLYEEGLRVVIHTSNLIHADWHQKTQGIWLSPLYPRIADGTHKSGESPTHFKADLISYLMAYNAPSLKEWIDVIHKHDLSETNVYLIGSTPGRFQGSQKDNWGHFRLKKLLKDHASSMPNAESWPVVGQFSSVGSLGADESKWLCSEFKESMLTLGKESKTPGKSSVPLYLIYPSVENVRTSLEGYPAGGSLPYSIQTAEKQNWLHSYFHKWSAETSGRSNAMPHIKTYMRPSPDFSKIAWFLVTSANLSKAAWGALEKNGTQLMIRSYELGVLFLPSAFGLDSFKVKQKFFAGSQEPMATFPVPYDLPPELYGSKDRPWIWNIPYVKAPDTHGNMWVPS
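Compounds were preincubated with Tdp1 (1 nM final) for 15 min at room temperature before substrate (15 nM final) started a 5 min reaction; beads (10 ug/ml final) were then added for 10 min before AlphaScreen detection.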
DT40 TDP1 no CPT = qHTS for Inhibitors of human tyrosyl-DNA phosphodiesterase 1 (TDP1): qHTS in cells in absence of CPT; DT40 Tdp1-/- hTDP1 cells, no CPT, ATP luminescence, 48 h; Potency, µM (highest dose often 46.2 µM), without a hit: top-dose activity change, negative = growth inhibition, actives largely listed as inhibitors; actives 15% (n = 420,000); AID 686978, 2013; note: potency is the fitted concentration of half-maximal effect; % is set by controls: 0 for no effect and ±100 for the full control effect; nearly all actives have a fitted effect of over 55% in size
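Camptothecin absent (DMSO only). Human TDP1-complemented DT40 knockout cells, 400 cells/well, 37 °C for minimum 48 hr; ATP measured via CellTiter-Glo, 30 min dark incubation, luminescence.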
uPA generation = qHTS for Inhibitors of Cell Surface uPA Generation | cell surface uPA generation assay, qHTS | Potency, µM (top dose mostly 38.3 µM), for inactives: top-dose activity change, negative = inhibition, hits mostly inhibitors | actives 0.31% (n = 330,000) | AID 540303, 2011; active = well fitted inhibition curve with a large enough effect; inconclusive = small, poorly fitted or top-dose-only effect; inactive = no such curve, though single readings can be large or run the other way; tested in mouse RAW 264.7 cells; note: potency is the fitted concentration of half-maximal effect; % is set by controls: 0 for no effect and ±100 for the full control effect; nearly all actives have a fitted effect of over 55% in size
miR-21 reporter = qHTS Assay for Modulators of miRNAs and/orActivators of miR-21 | HeLa miR-21 FLuc reporter, luciferase, 48 h | Potency, µM (series often up to 38.3 µM), without a hit: top-dose activity change, positive = activation, usual class: activators | 340,000 tested, under 10 active | AID 2288, 2010;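 note: % of control where 0% means no effect; miR-21 action dims this reporter so a rising signal means less miR-21 action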
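HeLa cells endogenously expressing miR-21, stably carrying CMV-driven firefly luciferase with a downstream miR-21 binding site, 2000 cells/well. Titrations up to approximately 40 uM, 48 hours; luciferase luminescence read.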
TDP1 cell CPT = qHTS for Inhibitors of human tyrosyl-DNA phosphodiesterase 1 (TDP1): qHTS in cells in presence of CPT | chicken DT40 Tdp1-/-;hTDP1 cells + 20 nM CPT, ATP luminescence, 48 h | Potency, µM (doses to about 46.2 µM), without a hit: top-dose activity change, negative = growth inhibition, actives largely listed as inhibitors | actives 12% (n = 420,000) | AID 686979, 2013; note: potency is the fitted concentration of half-maximal effect; % is set by controls: 0 for no effect and ±100 for the full control effect; nearly all actives have a fitted effect of over 55% in size
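Chicken DT40 Tdp1-/- cells complemented with human TDP1, 400 cells/well, exposed to compounds plus 20 nM camptothecin for at least 48 h at 37 C; viability read as ATP content by CellTiter-Glo luminescence.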
The depositor's hits bear a star; ? = inconclusive; / = not tested or not shown; [ ] = another dose, or the depositor's remark. Unless noted, calls come from the whole dose curve; as a rule, active = well fitted curve in the direction sought with a large enough effect; inconclusive = small, poorly fitted or top-dose-only effect, or another doubt; inactive = no such curve, though single readings can be large; an effect the other way counts as inactive or inconclusive.

SMILES	TDP1 inh	DT40 TDP1 no CPT	uPA generation	miR-21 reporter	TDP1 cell CPT
Cc1cccc(-n2ncc3c(NCCc4ccc(S(N)(=O)=O)cc4)ncnc32)c1	6.5%	?	-3.8%	10.6%	29.1µM*
Cn1nnc2c(N3CCN(c4cccc(Cl)c4)CC3)ncnc21	5.2%	4.11µM*	/	-9.7%	?
COc1ccccc1NC(=O)/C(=C/c1cccc([N+](=O)[O-])c1)c1ccccc1	5.8%	9.2µM*	-0.6%	-2.1%	13µM*
CCCCc1ccc(NC(=S)NCc2ccc(OC)cc2)cc1	5.5%	18.4µM*	2.0%	-15.9%	?
CCOC(=O)c1oc2ccc(S(=O)(=O)n3nc(-c4ccc(C)cc4)cc3N)cc2c1C	3.8%	16.4µM*	-7.2%	-1.1%	11.6µM*
Cc1cc(Br)ccc1SCC(=O)NCC(c1ccco1)N1CCCCC1 (stereo not given)	/	?	-0.4%	/	18.4µM*
c1ccc2c(c1)CCc1ccccc1C2=C1CCNCC1	/	13µM*	-0.4%	/	14.6µM*
CC/C(=N/NC(=O)c1ccc2c(c1)OCO2)c1ccccc1O	/	3.66µM*	?	/	6.51µM*
COC(=O)c1c(C)sc(-c2c(-c3ccc(F)cc3)[nH]c3[nH]c(=O)[nH]c(=O)c23)c1O	4.7%	-11.7%	/	-15.6%	-0.8%
O=C(CCN1C(=O)/C(=C/c2ccccc2Cl)SC1=S)NNC(=O)c1ccccc1O	1.4%	?	-5.9%	-5.1%	?
CCOc1ncccc1C(=O)NCc1ccc(OC)cc1	7.4%	14.6µM*	/	14.4%	16.4µM*
Cn1ncc(N=Cc2c(O)ccc3ccccc23)c1C(=O)N1CCOCC1	/	-19.9%	3.1%	/	0.6%
CCc1nnc(SCc2ccc(OC)cc2)c2cc3sc(C)cc3n12	2.6%	-15.5%	/	0.0%	-11.7%
CCOC(=O)C1=C(C)NC(C)=C(C(=O)OC)[C@H]1c1cccc([N+](=O)[O-])c1	11.9%	23.7µM*	/	/	26.6µM*
COc1ccc(N2CCN(C(CNC(=O)C(=O)NCc3cccnc3)c3cccnc3)CC2)cc1 (stereo not given)	5.2%	?	/	9.4%	?
O=C(Nc1ccccc1C(=O)O)c1cc(S(=O)(=O)Nc2ccccc2)ccc1Cl	/	?	1.4%	8.4%	?
O=C1C=C(NCc2ccc(Cl)c(Cl)c2)C2(CCCCC2)O1	-5.7%	16.4µM*	-10.8%	11.9%	?
O=C(CN(c1ccc2c(c1)OCCO2)S(=O)(=O)c1ccccc1)NCc1ccc(Cl)cc1	2.6%	?	23.2%	11.9%	?
CCOC(=O)c1c(Nc2ccccc2)sc(/C=C2\C=Nc3ccccc32)c1O	6.0%	?	-4.9%	-18.1%	20.6µM*
Cc1ccc(OCC(=O)O/N=C(\N)c2ccccn2)cc1C	/	-25.9%	1.9%	-50.7%	0.6%
Cc1cc(NC(=O)c2ccccc2)n(-c2nc3ccccc3[nH]2)n1	1.2%	-6.7%	7.5%	11.6%	?
C=CCn1c(SCC(=O)c2ccc(OC)cc2)nnc1-c1cc2cccc(OC)c2o1	5.5%	?	-1.3%	-2.8%	-9.3%
Cc1ccc(CN2C(=O)N/C(=C\c3ccc(-c4ccc(C(=O)O)cc4C)o3)C2=O)cc1	8.91µM*	-5.6%	7.3%	-0.1%	-12.9%
COc1ccc(CC(=O)OCC(=O)NNC(=O)c2ccccc2)cc1	-1.0%	5.7%	-9.0%	/	-8.4%
COc1cccc(/C=N/NC(=O)c2c(-c3ccccc3)noc2C)c1OC	/	-2.9%	-2.9%	/	-10.1%
SMILES	TDP1 inh	DT40 TDP1 no CPT	uPA generation	miR-21 reporter	TDP1 cell CPT
COc1ccc(CCNC(=S)Nc2ccccc2)cc1	7.1%	?	-0.1%	2.0%	?
O=C(Nc1ccccc1F)c1ccc(S(=O)(=O)NCC2CCCO2)cc1 (stereo not given)	1.1%	-20.6%	4.3%	-7.8%	-27.5%
CCc1nn(CC(=O)N(CC)Cc2ccccc2)c(=O)c2cc3occc3n12	2.5%	16.4µM*	/	-12.3%	23.1µM*
CCc1ccc(S(=O)(=O)/N=C2\C=C(NS(=O)(=O)c3ccccc3)C(=O)c3ccccc32)cc1	/	-27.3%	-8.9%	-30.5%	?
COC(=O)C1=C(C)NC(C)=C(C(=O)O[C@@H]2CCCN(Cc3ccccc3)C2)[C@@H]1c1cccc([N+](=O)[O-])c1	/	10.3µM*	?	/	18.4µM*
c1ccc(N2CCOCC2)c(Nc2nc3ccccc3n3cnnc23)c1	2.6%	16.4µM*	4.2%	0.6%	20.6µM*
COc1cc2c(cc1OC)CN(C(=O)/C=C/c1ccc([N+](=O)[O-])cc1)CC2	7.7%	16.4µM*	-1.5%	0.2%	18.4µM*
Cc1ccc(C)c(Cn2c(=O)cc(C)c3c(C)nn(-c4cccc(F)c4)c32)c1	-3.2%	1.0%	/	5.1%	10.7%
CCOc1ccc(S(=O)(=O)N2CCCC(C(=O)NCc3ccncc3)C2)cc1 (stereo not given)	5.5%	?	5.4%	16.9%	?
Clc1ccc(OCCOCCNCc2ccccc2)cc1Cl	/	18.4µM*	-19.2%	1.0%	16.4µM*
CCN(CC)S(=O)(=O)c1ccc(OC)c(NS(=O)(=O)c2ccc(F)cc2)c1	1.0%	-4.1%	-2.0%	-9.1%	-15.3%
Cc1c(C)c2ccc(OCC(=O)NC3CCN(Cc4ccccc4)CC3)cc2oc1=O	1.7%	1.0%	-0.7%	-1.7%	-6.7%
CN(C)S(=O)(=O)c1ccc(Cl)c(NC(=O)CN2CCCC2)c1	2.3%	-3.6%	-0.9%	-1.3%	2.8%
COc1cc(N=C2C(=O)N3c4c(cccc42)C(C)=CC3(C)C)cc(OC)c1	9.5%	5.17µM*	-8.2%	-3.8%	6.51µM*
COc1cc(/C=C2\SC(N3CCCCC3)=NC2=O)cc(OC)c1OC	/	11.6µM*	-12.0%	-2.5%	20.6µM*
CC1CC1C(=O)Nc1nc(-c2ccccc2)cs1 (stereo not given)	8.6%	5.8µM*	-5.5%	-28.9%	5.17µM*
COc1ccc(-n2c(-c3ccc(Br)cc3)c[n+]3c2CCCCC3)cc1	3.6%	1.84µM*	-9.9%	?	1.84µM*
Oc1ccc(-c2nc(-c3ccc(O)c(O)c3)cs2)cc1	6.2%	8.2µM*	-8.3%	-29.5%	8.2µM*
Cn1cc(-c2nc3cnc(N4CCNCC4)nc3n(Cc3ccc(F)cc3)c2=O)c2ccccc21	/	7.31µM*	/	/	5.17µM*
Cc1sc2c(c1C)c(=O)n(CCc1ccccc1)c(=O)n2Cc1ccc(C(C)(C)C)cc1	-1.8%	-13.4%	/	0.1%	5.7%
CCc1nc2c(OCCC3CCCCC3)cccn2c1N(C)C(=O)c1ccc(OC)cc1	/	20.6µM*	/	/	?
COC(=O)CSc1[nH]c2cc(C)ccc2c1[N+](=O)[O-]	0.0%	?	-3.0%	-4.8%	?
CN(c1ccccc1)c1ccc(/C=C(\C#N)c2nnc3n2CCCCC3)cc1[N+](=O)[O-]	11.0%	11.6µM*	-3.1%	-2.7%	18.4µM*
O=C(CCS(=O)(=O)c1nc(-c2ccc3c(c2)OCO3)cc(C(F)(F)F)n1)Nc1ccccc1F	-2.9%	8.2µM*	/	2.3%	7.31µM*
Fc1ccc(CNc2ncnc3c2cnn3-c2ccccc2)cc1	5.1%	?	-1.9%	-17.9%	?
CCOC(=O)c1nnn(CC(=O)N2N=C(c3cccc4ccccc34)CC2c2ccccc2)c1C(=O)OCC (stereo not given)	-3.3%	20.6µM*	-3.0%	-15.5%	?
